This is an account of results in ChEMBL document CHEMBL2218924, “A broad activity screen in support of a chemogenomic map for kinase signalling research and drug discovery” (Biochem J, 2013).

Structures are written as SMILES.

The target of experiment [1] is Protein kinase C alpha type (Homo sapiens) (UniProt P17252). As to conditions: at 1 µM.
Experiment [2] shares this target. As to conditions: at 10 µM.
In experiment [3] the target is Protein kinase C beta type (Homo sapiens) (UniProt P05771). As to conditions: at 1 µM.
The target is the same in experiment [4]. As to conditions: at 10 µM.
The target of experiment [5] is Protein kinase C gamma type (Homo sapiens) (UniProt P05129). As to conditions: at 1 µM.
The target is the same in experiment [6]. The following applies: at 10 µM.
Experiment [7] concerns the target Protein kinase C beta type (Homo sapiens) (UniProt P05771). As to conditions: at 1 µM. The source holds these as a separate data set.
Experiment [8] shares this target. The following applies: at 10 µM. The source holds these as a separate data set.
Experiment [9] concerns the target Protein kinase C delta type (Homo sapiens) (UniProt Q05655). The following applies: at 1 µM.
The target is the same in experiment [10]. The following applies: at 10 µM.

What is called residual activity is the signal under treatment as a percentage of the control signal.

Sequence of Protein kinase C beta type (Homo sapiens) (P05771 2-671 limits assumed): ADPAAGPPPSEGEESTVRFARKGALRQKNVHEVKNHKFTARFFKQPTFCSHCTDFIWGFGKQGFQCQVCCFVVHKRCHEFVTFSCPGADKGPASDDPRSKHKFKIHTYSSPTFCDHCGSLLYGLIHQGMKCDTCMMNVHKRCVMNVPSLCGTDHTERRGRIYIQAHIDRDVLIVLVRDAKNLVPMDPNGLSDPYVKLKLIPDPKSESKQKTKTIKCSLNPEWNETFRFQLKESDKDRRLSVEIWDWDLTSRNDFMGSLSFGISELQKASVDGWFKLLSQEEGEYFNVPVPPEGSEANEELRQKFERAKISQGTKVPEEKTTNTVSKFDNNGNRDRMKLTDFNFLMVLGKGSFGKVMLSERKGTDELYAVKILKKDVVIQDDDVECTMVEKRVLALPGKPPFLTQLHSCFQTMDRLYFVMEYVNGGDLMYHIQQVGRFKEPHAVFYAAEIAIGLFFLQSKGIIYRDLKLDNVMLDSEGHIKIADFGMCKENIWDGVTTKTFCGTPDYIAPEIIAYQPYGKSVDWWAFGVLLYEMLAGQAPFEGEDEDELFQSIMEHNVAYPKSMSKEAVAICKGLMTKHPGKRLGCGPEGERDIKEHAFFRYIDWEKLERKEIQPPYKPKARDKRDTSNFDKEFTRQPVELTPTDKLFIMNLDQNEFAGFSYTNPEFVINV
Sequence of Protein kinase C delta type (Homo sapiens) (Q05655 whole entry, looked up): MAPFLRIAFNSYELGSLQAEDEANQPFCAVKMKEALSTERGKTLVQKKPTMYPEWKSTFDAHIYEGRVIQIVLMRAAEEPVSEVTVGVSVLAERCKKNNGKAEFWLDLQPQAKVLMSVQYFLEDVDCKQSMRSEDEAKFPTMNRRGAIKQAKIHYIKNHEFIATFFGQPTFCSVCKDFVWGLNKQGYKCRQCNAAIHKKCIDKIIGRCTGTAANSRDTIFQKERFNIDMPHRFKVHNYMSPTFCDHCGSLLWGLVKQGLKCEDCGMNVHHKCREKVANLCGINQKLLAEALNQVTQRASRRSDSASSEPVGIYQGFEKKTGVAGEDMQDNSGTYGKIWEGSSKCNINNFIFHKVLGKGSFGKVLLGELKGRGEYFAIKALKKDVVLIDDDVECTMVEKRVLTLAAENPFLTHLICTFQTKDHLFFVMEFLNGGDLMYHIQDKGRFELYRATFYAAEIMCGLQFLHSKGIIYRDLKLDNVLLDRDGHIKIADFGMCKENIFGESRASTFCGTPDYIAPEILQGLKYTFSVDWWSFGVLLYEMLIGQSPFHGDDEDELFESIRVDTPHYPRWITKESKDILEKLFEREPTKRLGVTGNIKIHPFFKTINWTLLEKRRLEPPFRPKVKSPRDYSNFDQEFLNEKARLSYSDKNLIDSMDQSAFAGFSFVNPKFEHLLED

Turning to `Cn1c2ccccc2c2c3c(c4c5ccccc5n(CCC#N)c4c21)CNC3=O`, the residual activity in experiment [1] was 1%; in experiment [2], 3%; in [3] it was 6%; in [4], 6%; in experiment [5], 9%; in experiment [6], 16%.

For `O=C1NC(=O)C(c2c[nH]c3ccccc23)=C1c1c[nH]c2ccccc12`, the residual activity in experiment [1] was found to be 26%; in [2] it was 4%; in [3], 66%; in experiment [4], 23%; in experiment [7], 75%; in [8], 27%. The residual activity in experiment [5] is 36%; in experiment [6], 6%; in experiment [9], 31%; in [10], 5%.

`COc1ccc(CNC(=O)Nc2ncc([N+](=O)[O-])s2)cc1`: the residual activity in experiment [1] is 102%; in [2], 101%.

With `CC(C)c1nn(-c2c(Cl)cccc2Cl)c2nc(Cc3ccc(OCCO)cc3)[nH]c(=O)c12`, the residual activity in [1] was found to be 105%; in [2], 107%; in experiment [3] it was 125%; in experiment [4] it was 106%; in [7], 104%; in experiment [8], 95%. Also, the residual activity is 94% in experiment [5], 106% in [6], 103% in experiment [9] and 105% in experiment [10].

Consider `O=C(O)/C=C/c1cc(Br)c(Br)c(Br)c1Br`, for which the residual activity turned out to be 105% in experiment [1]; 102% in [2]; 124% in [3]; 97% in experiment [7]; 101% in experiment [8]; 96% in experiment [5]. Moreover, the figures for the residual activity in [9] and in experiment [10] were 100% and 96%, respectively.

`COc1cc2ncnc(Nc3cccc(Cl)c3)c2cc1OC`: the residual activity in [1] turned out to be 103%; in experiment [2] it was 108%; in [3], 110%; in experiment [4], 106%; in experiment [7], 107%; in experiment [8], 108%. Further, the residual activity stood at 104% in experiment [9] and 109% in experiment [10].

Take `c1ccc(-c2cnc(Nc3ccc(OCCN4CCCC4)cc3)s2)cc1`: the residual activity in [1] turned out to be 101%; in experiment [2] it was 110%; in experiment [3], 121%; in experiment [4] it was 116%; in experiment [5], 123%; in [6], 111%.

Take `N#Cc1c(NC(=O)c2cccc3ccccc23)sc2c1CCCC2`: the residual activity in experiment [5] was 94%.

With `O=C(Nc1nc2ccccc2n1CCN1CCOCC1)c1cccc([N+](=O)[O-])c1`, the residual activity in experiment [1] is 104%; in experiment [2], 102%; in [5], 105%; in experiment [6], 102%; in experiment [10] it was 103%.

For the compound `NC(=O)c1cccc(-c2cc(Nc3ccc(OC(F)(F)F)cc3)ncn2)c1`, the residual activity in experiment [7] was 92%; in experiment [8], 96%.

As for `O=C(c1cc2cc(O)ccc2[nH]1)c1cc2cc(O)ccc2[nH]1`, the residual activity came out at 56% in [6], 100% in [9] and 83% in experiment [10].

On to `O=C1C(Cl)=C(N2C(=O)CCC2=O)C(=O)c2ccccc21`, for which the residual activity in experiment [2] amounted to 3%; in experiment [6], 77%; in [9] it was 68%; in experiment [10], 60%.

In the case of `CCCCc1c(-c2ccc(OC)cc2)[nH]c2nccnc12`, the residual activity in experiment [3] was determined as 101%; in experiment [4], 90%; in experiment [7], 104%; in [8], 102%; in experiment [6], 106%; in experiment [10] it was 106%.

As for `O=C(c1ccccc1)c1ccc(N2CCOCC2)cc1O`, the residual activity worked out at 120% in experiment [3] and 113% in [4].

For the compound `N#C/C(=C\c1ccc(O)c(O)c1)C(=O)NCc1ccccc1`, the residual activity was determined as 124% in [5] and 102% in experiment [6].

For `CCCCc1c(-c2ccc(O)cc2)[nH]c2nccnc12`, the residual activity in experiment [1] is 97%; in experiment [2], 100%; in [9], 97%; in [10] it was 100%.

`CCOC(=O)c1c(C)[nH]c(/C=C2\C(=O)Nc3ccccc32)c1C`: in [9], the residual activity was found to be 96%.

As to `O=c1cc(N2CCNCC2)oc2c(-c3ccccc3)cccc12`, the residual activity in experiment [2] is 102%; in [7] it was 97%; in experiment [8], 95%; in [9], 101%; in [10], 102%.

For `COc1cc2nccc(Oc3ccc(NC(=O)Nc4cc(C)on4)c(Cl)c3)c2cc1OC`, the residual activity in [2] is 101%; in [3] it was 107%; in [4], 97%; in [7] it was 109%; in experiment [8], 104%; in experiment [9], 100%. Besides, the residual activity in experiment [10] turned out to be 106%.

As to `Nc1nccc(-c2c(-c3ccc(F)cc3)ncn2C2CCNCC2)n1`, the residual activity in experiment [3] was determined as 115%; in experiment [4] it was 69%; in [6], 63%.

Regarding `CCN1/C(=C/C(C)=O)Sc2ccc(OC)cc21`, the residual activity in [8] is 82%.

For the compound `Oc1cccc(-c2nc(N3CCOCC3)c3oc4ncccc4c3n2)c1`, the residual activity in experiment [7] is 98%; in [9], 94%.

On to `CN(C)S(=O)(=O)c1ccc2c(c1)/C(=C/c1cc3c([nH]1)CCCC3)C(=O)N2`, for which the residual activity was determined as 116% in experiment [7] and 121% in [10].

Consider `CCN(CC)CCNC(=O)c1c(C)[nH]c(/C=C2\C(=O)Nc3ccc(Cl)cc32)c1C`, for which the residual activity in [3] came to 125%; in experiment [4], 117%; in experiment [6], 51%; in experiment [10] it was 68%.

Consider `O=S(=O)(NCCNC/C=C/c1ccc(Br)cc1)c1cccc2cnccc12`, for which the residual activity is 55% in experiment [8], 38% in [6], 54% in experiment [9] and 11% in experiment [10].

For the compound `CCOc1nc(NC(=O)Cc2cc(OC)ccc2OC)cc(N)c1C#N`, the residual activity in [9] stood at 118%.

Turning to `Fc1ccc(-c2nc3n(c2-c2ccncc2)CCS3)cc1`, the residual activity in experiment [4] is 82%; in [10] it was 85%.

As for `O=C1Nc2ccc(Cl)cc2/C1=C/c1cc(Cl)c(O)c(Cl)c1`, the residual activity in experiment [8] is 90%; in experiment [9], 100%; in experiment [10], 100%.

With `O=S(=O)(c1cccc2cnccc12)N1CCCNCC1`, the residual activity in experiment [3] came to 75%; in [4], 46%; in experiment [8], 67%; in experiment [6] it was 63%; in experiment [9], 85%; in experiment [10], 32%.

`CN([C@@H](Cc1ccc(OS(=O)(=O)c2cccc3cnccc23)cc1)C(=O)N1CCN(c2ccccc2)CC1)S(=O)(=O)c1cccc2cnccc12`: the residual activity in experiment [5] and in experiment [6] was 99% in each case.

As to `Nc1ncnc2[nH]nc(Nc3ccc(F)cc3)c12`, the residual activity in experiment [1] amounted to 108%; in experiment [3], 122%; in [4] it was 110%; in experiment [7] it was 113%; in [8] it was 99%; in [9], 104%. Also, in [10], the residual activity was 91%.

As to `Nc1ncnc2c1cnn2-c1ccccc1`, the residual activity in experiment [1] amounted to 97%; in experiment [2] it was 97%; in experiment [6] it was 98%; in experiment [9] it was 99%; in experiment [10], 97%.

In the case of `Nc1n[nH]c2nc3ccccc3nc12`, the residual activity in [9] came out at 85%; in experiment [10], 68%.

For the compound `O=C1NC(=O)C(c2cn(CCCO)c3ncccc23)=C1c1cnccn1`, the residual activity in experiment [5] stood at 92%; in experiment [6], 91%; in experiment [9], 97%; in experiment [10], 91%.

Consider `N#C/C(=C1/Nc2ccccc2S1)c1ccnc(NCCc2cccnc2)n1`, for which the residual activity was found to be 125% in [3], 121% in experiment [4], 95% in experiment [5] and 100% in experiment [6].

`CC(C)N(CCC(=O)c1ccc2ccccc2c1)Cc1ccccc1`: the residual activity in [6] worked out at 85%.
